Many of the other results were omitted from the sample, so hits are more common in it than they were.
FECH inh = inhibitors of human ferrochelatase; calls only at 10 µM (by protocol); purified FECH, Ni-mesoporphyrin absorbance 550 nm; actives 3.3% (n = 20,000); P22830;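 active means enzyme reaction rate more than 3 SD below the solvent-only control wells on the same plate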;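 further: lower slope than DMSO wells means FECH inhibition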
Target sequence (P22830 whole entry, looked up): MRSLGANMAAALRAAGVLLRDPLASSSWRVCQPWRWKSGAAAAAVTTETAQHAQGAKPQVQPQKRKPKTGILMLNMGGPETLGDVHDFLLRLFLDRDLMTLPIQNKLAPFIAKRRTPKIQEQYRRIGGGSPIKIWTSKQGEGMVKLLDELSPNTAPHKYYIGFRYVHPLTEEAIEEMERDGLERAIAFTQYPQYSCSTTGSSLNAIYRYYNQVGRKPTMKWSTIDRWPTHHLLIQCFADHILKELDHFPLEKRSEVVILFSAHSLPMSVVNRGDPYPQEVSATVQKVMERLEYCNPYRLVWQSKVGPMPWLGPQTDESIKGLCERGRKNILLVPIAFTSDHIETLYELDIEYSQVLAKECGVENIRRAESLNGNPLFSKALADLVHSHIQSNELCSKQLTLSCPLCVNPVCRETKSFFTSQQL
Large screens that a line does not name were inactive.

CCCC(=O)Nc1nc2n(n1)C(c1ccc(Cl)cc1)C=C(c1ccc(C)cc1)N2 (stereo not given)	FECH inh active
COCc1cc(CN(C)c2cc(C(C)C)nc(C)n2)[nH]n1	none
O=C1CN(Cc2ccccc2F)S(=O)(=O)c2ccccc2N1Cc1cccc(C(F)(F)F)c1	none
Cc1nc2nc(Cc3cccc(F)c3)[nH]n2c(=O)c1C	none
O=C(Nc1nc2n(n1)C(c1ccc(F)cc1)C=C(c1ccc(Cl)cc1)N2)c1ccccc1 (stereo not given)	none
CC(C)CN1CCC(NCc2ccc(-n3cncn3)cc2)CC1	none
Cc1ccc(NC(=O)CN2CCN(Cc3ccccc3C)S2(=O)=O)c(C)c1	FECH inh active
Cc1cc(Nc2ccccc2)nc(N2CCN(S(=O)(=O)c3ccc4c(c3)Cc3ccccc3-4)CC2)n1	none
CNC(=O)c1ccc(Cn2c(=O)c3cc(OC)c(OC)cc3n(CC(=O)NCCCOC)c2=O)cc1	FECH inh active
CC1CCCCN1S(=O)(=O)c1ccc2c(c1)CCN2C(=O)CCC(=O)N1CCCC1 (stereo not given)	none
COc1cc(Cl)cc2c1OC=CC(C(=O)Nc1ccc(S(N)(=O)=O)cc1)=C2	FECH inh active
CC(C)OCCCNC(=O)CN1c2ccc(Br)cc2-c2ccccc2S1(=O)=O	FECH inh active
COc1ccc(N2C(=O)CCS2(=O)=O)cc1S(=O)(=O)Nc1cc(C)cc(C)c1	none
COc1ccc(C(=O)Nc2cccc(OCc3cc(=O)n4cc(Cl)ccc4n3)c2)cc1	none
Cc1cccc(-c2ccc(N3CCC(C(=O)NCC(C)C)CC3)nn2)c1	none
CCOc1ccccc1NCc1nc2nc(C)c(Cc3ccc(Cl)cc3)c(=O)n2[nH]1	FECH inh active
C=C(C)COc1ccccc1C(=O)NCCc1nc(C)c(C)s1	none
CC(=O)c1c(C)nn(CCC(=O)N2CCN3CCN(C)C(=O)C3C2)c1C (stereo not given)	none
CC(c1nccs1)N(C)C(=O)Cn1c(=O)oc2ccccc21 (stereo not given)	none
COc1cccc(-c2nc(CSc3nc4c(c(=O)[nH]3)CCC4)c(C)o2)c1OC	none
CN(Cc1cc(-c2cccs2)n[nH]1)C(=O)c1cn(CC2CCCNC2)nn1 (stereo not given)	none
Cc1cc(C)n2nc(CN(C(=O)c3ccc(F)cc3)c3ccc(Cl)cc3)nc2n1	none
CN1CC(=O)N(CC(=O)Nc2ccccc2)c2ccccc2C1=O	none
Cc1cc(C)c(NC(=O)CN2CCN(Cc3ccccc3C)S2(=O)=O)c(C)c1	none
COc1cccc(-c2nc(CSc3nc(C)c(Cc4ccccc4)c(=O)[nH]3)c(C)o2)c1OC	none
Cc1ccc(C2=CC(c3c(F)cccc3Cl)n3nc(NS(=O)(=O)c4ccccc4)nc3N2)cc1 (stereo not given)	none
CN1CCCC1CCN1CCc2onc(-c3ccc(C(F)(F)F)cc3)c2C1 (stereo not given)	none
CNC(=O)c1ccc(Cn2c(=O)c3cc(OC)c(OC)cc3n(CC(N)=O)c2=O)cc1	none
CCC(CC)C(=O)Nc1ccc(C)c(OCc2cc(=O)n3cccc(C)c3n2)c1	none
CSc1nc(-c2ccc(Cl)cc2)c(C#N)c(N2CCC(C(N)=O)CC2)n1	none
COc1cccc(-c2cc(=O)[nH]c(SCc3nc(-c4ccc(OC(C)C)cc4)oc3C)n2)c1	none
CC(C)OCCCNC(=O)c1ccc(CN2C(=O)CCn3nc(-c4ccccc4)cc32)cc1	none
COc1cccc(Nc2nc(N(C)CCO)nc3c2cnn3-c2ccccc2)c1	none
CCc1ccccc1NC(=O)CN1CCN(Cc2ccc(F)cc2Cl)S1(=O)=O	none
COc1cccc(C(=O)Nc2cc(C)nn2-c2ncnc3c2cnn3-c2ccc(C)cc2C)c1	none
COc1ccccc1C(=O)N(Cc1nc2nc(C)cc(C)n2n1)c1ccc(C)cc1	none
Cc1c(Cl)cccc1NCc1cc(=O)n2[nH]c(NCc3ccc(F)cc3)nc2n1	none
CCCN(CCC)CCNC(=O)c1cccn1-c1nnc(N2CCCCC2)s1	none
CCc1ccccc1NCc1nc2nc(C)c(Cc3ccc(Cl)cc3)c(=O)n2[nH]1	FECH inh active
Cc1cc(C)c(NC(=O)CN2CCCN(Cc3ccccc3)S2(=O)=O)c(C)c1	none
Cc1cccc(C)c1NC(=O)CN1CCN(Cc2ccccc2Cl)S1(=O)=O	none
CCCNC(=O)Cn1c(=O)n(Cc2ccc(C(=O)NC(C)C)cc2)c(=O)c2cc(OC)c(OC)cc21	none
O=C(Nc1nc2n(n1)C(c1ccc(Cl)cc1)C=C(c1ccccc1)N2)c1ccc(Cl)cc1 (stereo not given)	none
Cc1ccc2c(c1)C(CC(=O)N(C)Cc1cn[nH]c1-c1ccc(F)cc1)C(=O)N2 (stereo not given)	none
CN(Cc1ccc2c(c1)OCCO2)Cc1cn[nH]c1-c1ccc(F)cc1	none
O=C(CN1c2ccc(Br)cc2-c2ccccc2S1(=O)=O)Nc1cccnc1	FECH inh active
O=C(Cc1c[nH]c2ccccc12)N1CCN(C(=O)c2nc(-c3ccc(N4CCCCC4)cc3)no2)CC1	none
COCCCNC(=O)c1ccc(CN2C(=O)CCn3nc(-c4ccccc4)cc32)cc1	none
Cc1ccc(Cl)cc1NC(=O)CN1CCN(Cc2ccc(F)cc2Cl)S1(=O)=O	none
O=C(CN1c2ccc(Br)cc2-c2ccccc2S1(=O)=O)NCCN1CCOCC1	none
Cc1ccc(C(C)NC(=O)CN(Cc2cnn(C)c2)C2CC2)cc1 (stereo not given)	none
Cc1nc2nc(C)c(NC(=O)Nc3cccc(C(F)(F)F)c3)c(=O)n2[nH]1	none
COc1ccc(C(=O)Nc2nc3n(n2)C(c2ccccc2)C=C(c2ccccc2)N3)cc1OC (stereo not given)	FECH inh active
COc1cccc(S(=O)(=O)N2CCN(Cc3nc4cccnc4n3-c3cccc(F)c3)CC2)c1	FECH inh active
CNC(=O)c1ccc(Cn2c(=O)c3cc(OC)c(OC)cc3n(CC(=O)NC3CCCC3)c2=O)cc1	FECH inh active
COc1ccccc1CNc1ncnc2oc3c(c12)CCCC3	none
Cc1cccc(NCc2nc3nc4c(c(=O)n3[nH]2)CCC4)c1	FECH inh active
Cc1cc(N(C)Cc2ncccc2C)nc(-c2ccccc2)n1	none
CCc1ccccc1NC(=O)CN1CCN(Cc2ccccc2C)S1(=O)=O	none
O=c1cc(CNc2cccc(Cl)c2)nc2nc(NCc3ccc(F)cc3)[nH]n12	none
COC(=O)c1ccc(OC)c(CN2CCN(Cc3ccccc3C)S2(=O)=O)c1	none
CSc1nc(NCCN2CCOCC2)c(C#N)c(-c2ccccc2)n1	none
CCCc1cc(=O)n2[nH]c(CNc3ccccc3OC)nc2n1	FECH inh active
Fc1cccc(Cl)c1-c1nccn1CCc1ccncc1	none
Cc1cc(C)n(CC(C)NCCN2CCc3ccccc32)n1 (stereo not given)	none
CCCNC(=O)c1ccc(Cn2c(=O)c3cc(OC)c(OC)cc3n(CC(=O)NC(C)CC)c2=O)cc1 (stereo not given)	none
Cc1ccc(N2C(=O)CCS2(=O)=O)cc1S(=O)(=O)N(Cc1ccccc1)C(C)C	none
COc1ccc(N2C(=O)CCS2(=O)=O)cc1S(=O)(=O)Nc1ccccc1Br	none
O=C1N(Cc2ccc(F)c(F)c2)CCCC1(O)CNCCc1ccccn1 (stereo not given)	none
COc1ccc(NC(=O)Nc2c(C)nc3nc(C)[nH]n3c2=O)cc1	none
Cc1ccc(CN2CC(=O)N(Cc3ccccc3)c3ccccc3S2(=O)=O)cc1	none
O=C(CCC(=O)N1CCc2cc(S(=O)(=O)N3CCCCC3)ccc21)N1CCCC1	none
O=c1c2c(nc3nc(CNc4cccc(Cl)c4)[nH]n13)CCC2	FECH inh active
CN1CC(=O)N(CC(=O)Nc2ccc3c(c2)OCO3)c2ccccc2C1=O	FECH inh active
COC(=O)CC1=CC(=O)N(CC(=O)Nc2cccc(F)c2)c2ccccc2N1	none
